Experimental data published in PubChem BioAssay AID2314 (National Center for Advancing Translational Sciences (NCATS), 2010).
Among all 300,000 compounds or so, about 37,000 (12%) were called active. The sample holds actives, similar compounds and a random draw of the others, so the mix is not that of the screen. Cut-off read from the data, not from the text of the source: active = max response mostly above about 13% (no sharp cut-off); inactive = mostly below about 14%.

Assay: Cycloheximide Counterscreen for Small Molecule Inhibitors of Shiga Toxin; note: read at 38.3 µM for the half of the compounds with a filed dose; 0% is about no effect
Settings: cell reporter, cycloheximide protein synthesis inhibition counterscreen; stronger effect = higher value
In the case of O=C(O)c1ccccc1-c1ccccc1C(=O)Nc1nccs1, the max response is reported as -6.56% (inactive).
For O=C1N=C(N2CCOCC2)CS1, the max response was 11.5% (inactive).
In the case of Cc1nc(C(=O)N2CCCC(C(=O)c3ccc(Cl)cc3)C2)cs1 (centres undefined), the max response is reported as 0.775% (inactive).
In the case of CC1(c2ccccc2)CC(C)(C)N(C(=O)c2cc([N+](=O)[O-])cc([N+](=O)[O-])c2)c2ccccc21 (centres undefined), the max response is reported as -4.42% (inactive).
For Nc1ccccc1SCc1cc([N+](=O)[O-])cc2c1OCOC2, the max response was 24.7% (active).
In the case of COc1cc(/C=C/C(=O)O)cc(S(=O)(=O)Nc2ccccc2C(=O)NCCc2ccccc2)c1OC, the max response is reported as 41.8% (active).
For COCCCn1c(Cc2csc(Nc3cccc(Cl)c3)n2)nnc1SCC(=O)OC1CCCCC1, the max response was 1.16% (inactive).
For C=CCn1c(Oc2ccc(C(=O)OC)cc2)nc2c1c(=O)n(C)c(=O)n2C, the max response was -5.23% (inactive).
In the case of O=C(NCCCNC(=O)c1ccccc1Cl)c1cnccn1, the max response is reported as -1.06% (inactive).
With CC(C)CCOc1ccc(C(=O)C[N+]2(C)CCOCC2)cc1 the max response was -6.71% (inactive).
For S=C(NCc1ccco1)NCc1ccccc1Cl, the max response was -2.41% (inactive).
With Cn1c(SCc2ccc(F)cc2)nnc1-c1ccncc1 the max response was 10.5% (inactive).
For COc1ccccc1N1CCN(C(=O)CSc2ncnc3c2cnn3-c2ccc(C)c(C)c2)CC1, the max response was 44.7% (active).
In the case of COc1ccc(/C(N)=N/OC(=O)Cc2ccccc2)cc1, the max response is reported as 46.9% (active).
For Cc1cc(=O)n2nc(N3CCCC(C(=O)NCc4ccc(Cl)cc4)C3)sc2n1 (centres undefined), the max response was -2.2% (inactive).
For CCOc1cccc(C(=O)Nc2cnn(Cc3ccccc3)c2)c1, the max response was 8.38% (inactive).
In the case of CC(=O)N1CC[n+]2c(-c3ccc([N+](=O)[O-])cc3)csc21, the max response is reported as 6.33% (inactive).
For O=c1/c(=C/c2ccc(CNS(=O)(=O)c3ccccc3)o2)sc2n1CCN=2, the max response was -4.34% (inactive).
For CN(C)S(=O)(=O)c1ccc(N2CCCC2)c(C(=O)Nc2cccc(F)c2)c1, the max response was -3.38% (inactive).
For COc1ccc(/C=N/Nc2cc(N3CCOCC3)nc(C)n2)c(OC)c1, the max response was -1.58% (inactive).
In the case of O=S(=O)(NC1CC1)c1ccc2c3c(cccc13)CC2, the max response is reported as -1.96% (inactive).
With CN(CC(=O)NCc1ccncc1)S(=O)(=O)c1ccc(Br)cc1 the max response was -0.724% (inactive).
For Cc1ccc(C)c(NC(=O)CSc2nc3c(oc4ccccc43)c(=O)n2-c2ccccc2)c1, the max response was 0.718% (inactive).
For c1cnc(Nc2nc(-c3ccc4ccccc4c3)cs2)nc1, the max response was 42.5% (active).
For COc1ccccc1CN1CCCC(N2CCN(c3ccc(F)cc3)CC2)C1 (centres undefined), the max response was 0.35% (inactive).
In the case of COc1ccccc1C(=O)Nn1cnnc1, the max response is reported as -2.95% (inactive).
In the case of CN1CCN(CCNC(=O)Nc2ccccc2[N+](=O)[O-])CC1, the max response is reported as -3.83% (inactive).
For COC(=O)C1=C(C)NC(=O)NC1/C=C/c1ccccc1 (centres undefined), the max response was 0.456% (inactive).
In the case of Cc1ccccc1CN1CCN(C(=O)c2cccc(F)c2)CC1, the max response is reported as -3.46% (inactive).
For OCCn1c(-c2ccccc2)csc1=Nc1ccccc1, the max response was 38.9% (inactive).
In the case of Nc1ccc(SCCN2C(=O)c3ccccc3C2=O)cc1, the max response is reported as 30.6% (active).
With CCOc1ccc(C(=O)CCN2CCOCC2)cc1 the max response was 9.26% (inactive).
In the case of COc1ccc(-c2nc(CCNC(=O)c3ccc(Br)o3)cs2)cc1, the max response is reported as 13.1% (inactive).
With O=C(Cc1cccs1)Nc1cccc(-c2nc3ccccc3[nH]2)c1 the max response was 11.5% (inactive).
For c1cc(-c2nn[nH]n2)ccc1CN1CCCCC1, the max response was -1.37% (inactive).
For CCOC(=O)C(=Cc1ccccc1OC)C(=O)OCC, the max response was 2.29% (inactive).
With O=Cc1cn(-c2ccccc2)nc1-c1ccccn1 the max response was 3.16% (inactive).
With O=C(OCC(=O)c1cccs1)c1ccc([N+](=O)[O-])o1 the max response was 3% (inactive).
In the case of Cc1ccc(N(CC(=O)Nc2cccc(N(C)S(C)(=O)=O)c2)S(C)(=O)=O)cc1, the max response is reported as -1.08% (inactive).
For Cc1cc(C)nc(S/C=C/C(=O)c2ccccc2)n1, the max response was 109% (active).
With O=C(O)c1ccccc1-c1ccccc1C(=O)NCc1cccnc1 the max response was -0.956% (inactive).
In the case of COc1ccc(-c2nn(CCC#N)cc2C(=O)Nc2ccc(C(C)=O)cc2)cc1, the max response is reported as 18.3% (active).
In the case of Cc1cc(NS(=O)(=O)c2ccc(NC(=O)c3cccnc3)cc2)nc(C)n1, the max response is reported as 1.8% (inactive).
For Cc1ccc(C)c(N2CCN(S(=O)(=O)c3c(C)[nH]c(C)c3C(=O)N3CCCC3)CC2)c1, the max response was -1.94% (inactive).
For COc1ccc(C2CC(c3cccs3)=NN2c2ccccc2)cc1 (centres undefined), the max response was 41% (active).
For NC(=O)COC(=O)/C=C/c1ccc2ccccc2n1, the max response was 16.4% (active).
In the case of Cc1nc2ccc(C(=O)N(C)CC3CCCN(CCc4ccc(Cl)cc4)C3)cc2[nH]1 (centres undefined), the max response is reported as -2.66% (inactive).
With O=c1cc(C(F)(F)F)[nH]c(=O)n1C1CCCCC1 the max response was 6.49% (inactive).
With Cc1ccccc1N1CCN(CC(=O)NCc2ccc(Cl)cc2)CC1 the max response was -1.19% (inactive).
With CN(CC(=O)Nc1ccc(N2CCOCC2)cc1)CC(=O)Nc1ccccc1[N+](=O)[O-] the max response was -1.06% (inactive).
With Cc1ccc(NC(=O)NC2CCCCC2)cc1S(=O)(=O)N1CCOCC1 the max response was -2.12% (inactive).
With COc1cc(/C=C(\C#N)c2nc3ccccc3[nH]2)ccc1O the max response was 43.6% (active).
With Cc1cc(Nc2cccc(C)c2C)n2ncnc2n1 the max response was -1.07% (inactive).
For CCOC(=O)C1=C(C)NC(=S)NC1c1cccs1 (centres undefined), the max response was -2.57% (inactive).
For Cc1cc(NC(=O)CN2CCC(O)(c3cccc(F)c3)CC2)no1, the max response was 4.43% (inactive).
With Cc1cccc2c1-c1sc(C(=O)NCCCN3CCc4ccccc4C3)cc1CO2 the max response was 1.19% (inactive).
For CCCCCC(O)(CCN1CCCCC1)c1ccccc1 (centres undefined), the max response was -2.5% (inactive).
In the case of O=C(CSc1nnc(-c2cccs2)n1-c1ccccc1)NCc1ccco1, the max response is reported as -2.76% (inactive).
For O=C(Nc1ccccc1N1CCCCC1)c1ccc2nccnc2c1, the max response was -1.32% (inactive).
For NC(=O)Cc1ccc2sc(-c3ccccc3)nc2c1, the max response was 75.6% (active).
In the case of Cc1nn(CC(=O)NCCc2ccccc2)c(=O)c2cc3occc3n12, the max response is reported as -3.95% (inactive).
In the case of O=S(=O)(Nc1ccccc1)c1ccc(NS(=O)(=O)c2cccs2)cc1, the max response is reported as -2.66% (inactive).
With OCCN1CCN(C(=S)c2ccc(-c3ccccc3)cc2)CC1 the max response was -2.28% (inactive).
For Nc1nnnn1/N=C/c1cc([N+](=O)[O-])ccc1O, the max response was 1.42% (inactive).
With Cc1ccc(S(=O)(=O)N(CCCN(C)C)Cc2ccc3c(c2)OCO3)cc1 the max response was 1.74% (inactive).
For O=C(NCc1ccc2c(c1)OCO2)c1sccc1Br, the max response was 16.3% (active).
For O=C(Nc1cccc(-c2cccc(Cl)c2)c1)C1CCN(C2CCC2)CC1, the max response was -5.18% (inactive).
With COc1ccc(C)cc1NC(=O)c1ccc(-c2ccc(C(C)=O)cc2)o1 the max response was 16% (inactive).
For CCC1CCCCN1C(=O)CSc1nc2c(c(=O)n1C)SC(C)C2 (centres undefined), the max response was 0.908% (inactive).
For COc1ccc(-c2csc(NC(=O)c3ccc(N4C(=O)CCC4=O)cc3)n2)cc1OC, the max response was -1.22% (inactive).
With CCN(CC)CCCN=C(N)N the max response was -0.653% (inactive).
In the case of c1ccc2cc3c(NCCN4CCOCC4)ccnc3cc2c1, the max response is reported as -2.42% (inactive).
With COc1ccc(C(=O)Nc2cccnc2)cc1C(=O)Nc1cccnc1 the max response was -0.996% (inactive).
In the case of O=C1CCNCCN1[C@H](CO)Cc1ccccc1, the max response is reported as -1.44% (inactive).
In the case of CCN(CC)CC(=O)Nc1sc2c(c1C(=O)c1ccccc1C)CCC2, the max response is reported as -2.82% (inactive).
With CCc1ccc(NC(=O)C(=O)NNC(=O)c2cccs2)cc1 the max response was 27.8% (active).
In the case of CC(=O)Nc1ccc(NC(=O)C2CCCN2S(=O)(=O)c2cccc(C(F)(F)F)c2)cc1 (centres undefined), the max response is reported as 0.889% (inactive).
For COC(=O)Cc1ccc(Oc2ncc(C(F)(F)F)cc2Cl)cc1, the max response was 10.3% (inactive).
With Cn1cc(Cl)c(C(=O)NNC(=S)Nc2cccc(Cl)c2)n1 the max response was 42% (active).
With O=CN1CCN(C2CC(=O)N(c3ccc4c(c3)OCO4)C2=O)CC1 (centres undefined) the max response was 11.4% (inactive).
In the case of Cc1c(C)c(C)c2[nH]c(=S)[nH]c2c1C, the max response is reported as 0.294% (inactive).
For Cn1c(Nc2ccccc2)cc(=O)n(C)c1=O, the max response was -4.74% (inactive).
For Cc1ccccc1Nc1scc(-c2ccc(Br)cc2)[n+]1-c1ccccc1C, the max response was 12.1% (inactive).
With COc1cc(/C=N/NC(=O)CNC(=O)c2ccncc2)ccc1OC(C)=O the max response was -4.24% (inactive).
In the case of O=C(Nc1nnc(-c2ccccc2)o1)c1cc(-c2cccs2)nc2ccccc12, the max response is reported as -2.91% (inactive).
For O=C(Nc1ccc(Cl)c(Cl)c1)c1ccccc1NC(=O)C1CC=CCC1C(=O)O (centres undefined), the max response was 38.2% (active).
With CCCC(=O)Nc1cccc(-c2cn3ccsc3n2)c1 the max response was 27.2% (active).
For Cc1ccccc1-n1nnc2c(=O)oc3ccccc3c21, the max response was -0.308% (inactive).
For CCc1ccc(CNC(=O)C2CC(=O)N(CCc3ccc(C)cc3)C2)cc1 (centres undefined), the max response was 0.654% (inactive).
For Cc1cccc(NC(=S)N2CCC(c3nc4ccccc4s3)CC2)c1, the max response was -8.19% (inactive).
In the case of CCc1ccc(/C=N/NC(=O)c2ccc(OC3CCCC3)cc2)s1, the max response is reported as 12.2% (inactive).
For Cc1cccc(C)c1NC(=S)N(Cc1cccnc1)Cc1ccccc1Cl, the max response was -3.98% (inactive).
For CCOc1ccc(C(=O)COC(=O)c2ccc(-n3cnnn3)cc2)cc1, the max response was 1.17% (inactive).
For O=S(=O)(NC1CCCC1)c1ccc(-n2cnnn2)cc1, the max response was -3.31% (inactive).
